Screening data (PubChem)
Only some compounds are listed: those with a hit (about 18% of all), similar ones and a draw of the others.
TDP1 inh: qHTS Assay for Inhibitors of Tyrosyl-DNA Phosphodiesterase (TDP1); Tyrosyl-DNA phosphodiesterase 1 (Homo sapiens), Q9NUW8; recombinant TDP1, AlphaScreen DNA substrate cleavage; Potency, µM (titrated, usually from 130 µM), for the others: top-dose activity change, negative = inhibition, hits mostly inhibitors; 350,000 compounds, 0.28% hits; further: potency means the concentration at half of the fitted maximal effect; nearly all actives have a fitted effect of over 40% in size
Target sequence (Q9NUW8 whole entry, looked up): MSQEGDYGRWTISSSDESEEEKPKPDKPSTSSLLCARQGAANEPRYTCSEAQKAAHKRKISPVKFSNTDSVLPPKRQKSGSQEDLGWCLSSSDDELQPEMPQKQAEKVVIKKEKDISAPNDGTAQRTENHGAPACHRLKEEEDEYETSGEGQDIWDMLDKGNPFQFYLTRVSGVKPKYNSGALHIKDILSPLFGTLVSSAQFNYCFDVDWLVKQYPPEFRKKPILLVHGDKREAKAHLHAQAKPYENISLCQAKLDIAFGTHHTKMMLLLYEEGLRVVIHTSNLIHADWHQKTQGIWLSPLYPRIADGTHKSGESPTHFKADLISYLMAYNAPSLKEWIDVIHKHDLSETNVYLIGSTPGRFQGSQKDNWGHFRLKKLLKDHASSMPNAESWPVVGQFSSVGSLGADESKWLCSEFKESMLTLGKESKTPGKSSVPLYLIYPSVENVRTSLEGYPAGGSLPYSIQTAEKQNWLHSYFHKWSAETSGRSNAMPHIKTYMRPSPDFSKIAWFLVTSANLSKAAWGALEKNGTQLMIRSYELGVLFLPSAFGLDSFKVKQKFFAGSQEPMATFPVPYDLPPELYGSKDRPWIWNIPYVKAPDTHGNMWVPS
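Tdp1 1 nM final; 15 min RT w/ cpd; substrate 15 nM, 5 min; beads 10 ug/ml, 10 min; AlphaScreen read. Neg ctrl: no enzyme.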
IL1B secr inh: qHTS for Inhibitors of Inflammasome Signaling: IL-1-beta AlphaLISA Primary Screen; THP-1 LPS/ATP IL-1B secretion, AlphaLISA, 16 h; stronger effect = lower value; activity change, % at 57.5 µM; 360,000 compounds, 4.7% hits; in the data active means activity change below about -50%; inconclusive means mostly about -30% to -49%
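Secreted IL-1B measured by AlphaLISA bead assay after 16 h compound exposure of THP-1 cells; compounds (final up to 57.5 uM) added 1 h before LPS (250 ng/mL) and ATP (1.25 mM) stimulation; lower signal means less secretion.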
CtBP-E1A inh: qHTS Assay for Inhibitors of the CtBP/E1A Interaction | AID 651724, 2012 | CtBP / adenovirus E1A interaction (AlphaScreen) | AlphaScreen GST-E1A/His-CtBP binding, 1536-well; stronger effect = lower value | 340,000 compounds, 0.49% hits | activity change, % (concentration not given with the values); in the data active means activity change below about -65%; inconclusive means mostly about -30% to -63%
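AlphaScreen with 125 nM GST-E1A and 125 nM His-CtBP (5X stocks) in Tris pH 8.0, 300 mM NaCl, BSA, Tween 20, TCEP. Compounds preincubated 2 h at 37 deg C, then glutathione donor/nickel acceptor beads added for 1 h at 37 deg C in dark.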
DT40 TDP1 CPT: qHTS for Inhibitors of human tyrosyl-DNA phosphodiesterase 1 (TDP1): qHTS in cells in presence of CPT; chicken DT40 Tdp1-/-;hTDP1 cells + 20 nM CPT, ATP luminescence, 48 h; Potency, µM (titrated, usually from 46.2 µM), without a hit: at the top dose activity change, negative = growth inhibition, usual class: inhibitors; 420,000 compounds, 12% hits; further: potency means the concentration at half of the fitted maximal effect; nearly all actives have a fitted effect of over 55% in size
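Chicken DT40 Tdp1-/- cells complemented with human TDP1, 400 cells/well, exposed to compounds plus 20 nM camptothecin for at least 48 h at 37 C; viability read as ATP content by CellTiter-Glo luminescence.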
TDP1 cell noCPT: qHTS for Inhibitors of human tyrosyl-DNA phosphodiesterase 1 (TDP1): qHTS in cells in absence of CPT; DT40 Tdp1-/- hTDP1 cells, no CPT, ATP luminescence, 48 h; Potency, µM (titrated, usually from 46.2 µM), for the others: at the highest dose activity change, negative = growth inhibition, actives largely listed as inhibitors; 420,000 compounds, 15% hits; further: potency means the concentration at half of the fitted maximal effect; nearly all actives have a fitted effect of over 55% in size
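Readout: luminescence from CellTiter-Glo after 30 min in the dark at RT. Cells: DT40 Tdp1-/- with stable hTDP1, 400/well. Exposure: compounds alone, ≥48 hr, 37 °C.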
Six1-Eya2 inh: qHTS Assay for Inhibitors of the Six1/Eya2 Interaction | 360,000 compounds, 0.56% hits | Homeobox protein SIX1 (Homo sapiens) + Protein phosphatase EYA2 (Homo sapiens), … | AlphaScreen GST-Six1/His-Eya2 binding, biochemical; stronger effect = lower value | activity change, % (no concentration beside the values); in the data active means activity change below about -65%; inconclusive means mostly about -30% to -63%
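AlphaScreen with GST-Six1 and His-Eya2 (5X mix: 250 nM and 500 nM), glutathione donor and nickel acceptor beads; buffer 50 mM Tris pH 8.0, 300 mM NaCl, 1 mM TCEP; 1 h at 37 C in the dark.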
* = called active by the depositor; [ ] = remark or other dose. Unless noted, the call rests on the fitted dose curve; in most records, active means well fitted curve in the direction sought with a large enough effect; inconclusive means small, poorly fitted or top-dose-only effect, or another doubt; inactive means no such curve, though single readings can be large; an effect the other way counts as inactive or inconclusive. On the % scale 0 is the no-effect control and ±100 the full control effect.

Results for CCC(CC)COC(=O)C1=C(C)NC(=O)NC1c1ccc(N(C)C)cc1 (stereo unspecified) ?
IL1B secr inh: inconclusive; DT40 TDP1 CPT: inconclusive; TDP1 cell noCPT: 21µM*; Six1-Eya2 inh: -2

What do the screens show for `Cc1ccccc1CC(=O)Nc1cccc(S(=O)(=O)N2CCCC2)c1`?
TDP1 inh: 1%; IL1B secr inh: 0; CtBP-E1A inh: 1; DT40 TDP1 CPT: -8%; TDP1 cell noCPT: 11%; Six1-Eya2 inh: 1

How did CC(C)(C)C(=O)N1CCN(c2ccc([N+](=O)[O-])c(NCC3CCCO3)c2)CC1 (stereo unspecified) do in these assays?
TDP1 inh: 6%; IL1B secr inh: -5; CtBP-E1A inh: -15; DT40 TDP1 CPT: inconclusive; TDP1 cell noCPT: inconclusive; Six1-Eya2 inh: -15

How did Cc1csc(Nc2ccccc2)[n+]1-c1ccccc1 do in these assays?
TDP1 inh: 6%; IL1B secr inh: -20; CtBP-E1A inh: inconclusive; DT40 TDP1 CPT: -20%; TDP1 cell noCPT: inconclusive; Six1-Eya2 inh: -24

What do the screens show for `COC(=O)c1ccc(CSc2c(C(C)C)cnc3c2c(=O)n(C)c(=O)n3C)cc1`?
TDP1 inh: 0%; DT40 TDP1 CPT: inconclusive; TDP1 cell noCPT: 23µM*

Results for FC(F)(F)c1cc(CO[C@@H]2CCCN[C@@H]2c2ccccc2)cc(C(F)(F)F)c1 ?
IL1B secr inh: inconclusive; CtBP-E1A inh: -3; DT40 TDP1 CPT: inconclusive; TDP1 cell noCPT: 13µM*; Six1-Eya2 inh: -2

What do the screens show for `CCCCc1c(C)nc2ccc(C(=O)OCC)cc2c1Cl`?
TDP1 inh: 5%; IL1B secr inh: 18; CtBP-E1A inh: 6; DT40 TDP1 CPT: inconclusive; TDP1 cell noCPT: inconclusive; Six1-Eya2 inh: 1

Results for O=C1CSc2ccc(C(=O)NCCc3ccc(Cl)cc3Cl)cc2N1 ?
TDP1 inh: 3%; IL1B secr inh: -5; DT40 TDP1 CPT: inconclusive; TDP1 cell noCPT: 15µM*; Six1-Eya2 inh: -4

What do the screens show for `O=C1CCCc2ccccc2N1Cc1ccc(F)cc1`?
TDP1 inh: 1%; IL1B secr inh: 4; CtBP-E1A inh: 16; DT40 TDP1 CPT: 12µM*; TDP1 cell noCPT: inconclusive; Six1-Eya2 inh: 5

What do the screens show for `Cc1cc(C(F)(F)F)c(C#N)c(SCC(=O)Nc2nc3cc(Br)ccc3s2)n1`?
TDP1 inh: -3%; IL1B secr inh: -146*; CtBP-E1A inh: -3; DT40 TDP1 CPT: 4%; TDP1 cell noCPT: -26%; Six1-Eya2 inh: -2

What do the screens show for `COc1cc(C2Nc3ccc4ncccc4c3C3=C2C(=O)CCC3)cc(OC)c1O` (stereo unspecified)?
TDP1 inh: 0%; IL1B secr inh: 23; CtBP-E1A inh: -1; DT40 TDP1 CPT: 5.2µM*; TDP1 cell noCPT: 5.2µM*; Six1-Eya2 inh: -15

How did Nc1ccc(-c2cc(NC=O)c3ncc(-c4cccc(C(F)(F)F)c4)n3c2)cn1 do in these assays?
IL1B secr inh: -22; CtBP-E1A inh: inconclusive; DT40 TDP1 CPT: 16µM*; TDP1 cell noCPT: 10µM*; Six1-Eya2 inh: -27

How did Cc1ccc(-c2nc(C=Nc3ccc(O)cc3)c(O)o2)cc1 do in these assays?
TDP1 inh: 7%; IL1B secr inh: -86*; DT40 TDP1 CPT: 7.3µM*; TDP1 cell noCPT: 10µM*; Six1-Eya2 inh: -1

Results for CCOc1ccc(CCNC(=O)C2COc3ccccc3C2)cc1OCC (stereo unspecified) ?
TDP1 inh: 1%; DT40 TDP1 CPT: inconclusive; TDP1 cell noCPT: inconclusive

How did C/C(=N\Nc1ccc(C(=O)c2c(C)cc3ccccn23)cc1[N+](=O)[O-])c1ccc(O)cc1 do in these assays?
IL1B secr inh: 3; CtBP-E1A inh: -10; DT40 TDP1 CPT: inconclusive; TDP1 cell noCPT: inconclusive; Six1-Eya2 inh: 0

Results for Cc1ccc2sc(NNC(=O)c3cc(-c4cccs4)nc4ccccc34)nc2c1C ?
TDP1 inh: 9%

How did O=C(NCC1CCCO1)c1cc(-c2ccccc2F)no1 (stereo unspecified) do in these assays?
TDP1 inh: 1%; IL1B secr inh: 31; DT40 TDP1 CPT: inconclusive; TDP1 cell noCPT: inconclusive; Six1-Eya2 inh: 3

How did O=[N+]([O-])c1cc(Br)c(O)c(/C=N/Nc2nnnn2-c2cccc3ccccc23)c1 do in these assays?
TDP1 inh: 12%; IL1B secr inh: 21; CtBP-E1A inh: -70*; DT40 TDP1 CPT: -16%; TDP1 cell noCPT: -4%; Six1-Eya2 inh: inconclusive

What do the screens show for `O=C(CCc1c[nH]c2ccccc12)NC(Cc1c[nH]c2ccccc12)C(=O)O` (stereo unspecified)?
IL1B secr inh: -8; DT40 TDP1 CPT: -24%; TDP1 cell noCPT: -10%; Six1-Eya2 inh: 16

Results for CCOc1ccccc1NC(=O)c1ccc2c(c1)C(=O)N(CC(C)C)C2=O ?
IL1B secr inh: -9; CtBP-E1A inh: -9; DT40 TDP1 CPT: 6%; TDP1 cell noCPT: 4%; Six1-Eya2 inh: -12

How did COc1cccc(-n2c(SCC(=O)NCCC3=CCCCC3)nc3n[nH]c(C)c3c2=N)c1 do in these assays?
TDP1 inh: 9%; IL1B secr inh: 19; CtBP-E1A inh: -70*; DT40 TDP1 CPT: 16µM*; TDP1 cell noCPT: 15µM*; Six1-Eya2 inh: -79*

What do the screens show for `Cc1ccc(OCc2ccc(C(=O)NCc3cccnc3)cc2)cc1C`?
TDP1 inh: -3%; IL1B secr inh: -54*; CtBP-E1A inh: 10; DT40 TDP1 CPT: 3.3µM*; TDP1 cell noCPT: 5.2µM*; Six1-Eya2 inh: 0

How did Cc1ccc(N2C(=O)c3ccc(C(=O)O)cc3C2=O)c(C)c1 do in these assays?
TDP1 inh: 3%; IL1B secr inh: 30; CtBP-E1A inh: 12; DT40 TDP1 CPT: -4%; TDP1 cell noCPT: -2%; Six1-Eya2 inh: 8

What do the screens show for `COc1ccc(SCCN2CCN(C)CCC2=O)cc1`?
TDP1 inh: 7%; IL1B secr inh: 46; CtBP-E1A inh: 4; DT40 TDP1 CPT: 2%; TDP1 cell noCPT: -3%; Six1-Eya2 inh: 3

What do the screens show for `COc1cc(OC)c2ccc(=O)oc2c1C(CCN1CCCC(C)C1)c1ccc2c(c1)OCO2` (stereo unspecified)?
TDP1 inh: 11%; IL1B secr inh: 0; CtBP-E1A inh: 22; DT40 TDP1 CPT: 10µM*; TDP1 cell noCPT: 15µM*; Six1-Eya2 inh: -10

How did Cc1cccc(N(Cc2nnc3n2CCCCC3)C(=O)Nc2ccccc2)c1 do in these assays?
TDP1 inh: 2%; IL1B secr inh: -4; CtBP-E1A inh: -5; DT40 TDP1 CPT: 0%; TDP1 cell noCPT: 4%; Six1-Eya2 inh: 6

Results for COCC(C)NC(=O)CCS(=O)(=O)c1nc(-c2ccc(OC)cc2)cc(C(F)(F)F)n1 (stereo unspecified) ?
TDP1 inh: 8%; IL1B secr inh: -102*; CtBP-E1A inh: 1; DT40 TDP1 CPT: 4.1µM*; TDP1 cell noCPT: 4.6µM*; Six1-Eya2 inh: -2
